Rows were chosen to be rich in hits. Some 3.7% of all compounds tested hit in one or more screens of this group.
TbPYK inhibitor = T. brucei pyruvate kinase inhibition. Q57TT1. Potency, µM (series often up to 76.8 µM), actives largely listed as inhibitors. 410,000 tested, 0.12% active. TbPYK enzyme, Kinase-Glo Plus ATP luminescence, 45 min. AID 624173; further: nearly all actives have a fitted effect of over 50% in size
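Luminescent Kinase-Glo Plus end-point after 45 min room-temperature reaction of T. brucei pyruvate kinase started with 130 uM ADP (final). Buffer TEA 50 mM pH 7.2 with KCl, MgCl2, BSA, Tween-20; titration-based qHTS with fitted concentration-effect curves.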
Sm TGR inh = inhibitors of Schistosoma mansoni thioredoxin glutathione reductase; purified TGR, DTNB reduction, TNB absorbance 405 nm; 360,000 tested, 3% active; Q962Y6; Potency, µM (series often up to 114 µM), actives largely listed as inhibitors; further: nearly all actives have a fitted effect of over 60% in size
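Kinetic colorimetric format: TGR-catalysed, NADPH-driven DTNB reduction monitored via TNB absorbance. Enzyme dispensed at 20 nM; compound exposure 15 min at room temperature before reaction start.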
RE007 growth inh = less growth of the S. pombe RE007 Vpr strain; Potency, µM (doses to about 92.2 µM), hits mostly inhibitors; 360,000 tested, 0.21% active; S. pombe RE007 Vpr strain, BacTiter-Glo ATP luminescence, 24 h; active means well fitted falling curve with a large enough effect; inconclusive means small, poorly fitted or top-dose-only effect; inactive means no such curve, though single readings can be large or run the other way; further: nearly all actives have a fitted effect of over 50% in size
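Fission yeast strain RE007, carrying one chromosomally integrated HIV-1 vpr copy, was seeded at OD 0.01 in PMG+AL medium with 23 nL pinned compound. After 24 h at 30 °C and 99% humidity, viability was read by BacTiter-Glo luminescence.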
FMDV inh = blocks foot and mouth disease virus. FMDV antiviral cell-based qHTS. Potency, µM (series often up to 57.9 µM), hits mostly inhibitors. 410,000 tested, 1.2% active. AID 1159524; calls by dose curve; tested in HEK293T cells; further: read-out not given here; nearly all actives have a fitted effect of over 45% in size
A number is an active result; - = inactive; ? = inconclusive; . = not tested or not shown. Unless noted, the call rests on the fitted dose curve; in most records, active means well fitted curve in the direction sought with a large enough effect; inconclusive means small, poorly fitted or top-dose-only effect, or another doubt; inactive means no such curve, though single readings can be large; an effect the other way counts as inactive or inconclusive.

SMILES | TbPYK inhibitor | Sm TGR inh | RE007 growth inh | FMDV inh
O=S(=O)(Nc1ccc(C(F)(F)F)cc1)c1ccc2c(c1)OCCO2 | - | - | . | -
Cc1nnc(SCC2=C(C(=O)O)N3C(=O)C(NC(=O)Cn4nc(C(F)F)c(Cl)c4C)C3SC2)s1 (centres undefined) | - | 13µM | - | -
Cc1cc(Nc2ccc(C)c(C)c2)n2cnnc2n1 | - | - | . | -
O=C(CCl)N1CCN(S(=O)(=O)Cc2ccccc2)CC1 | - | 16µM | - | 28µM
Cc1oc(-c2ccccc2NC(=O)C2CCC2)nc1CNC(=O)c1ccc(C#CC(C)(C)O)cc1 | . | . | . | -
COc1ccc(CCN2C(=O)c3[nH]nc(-c4ccccc4O)c3C2c2ccccc2)cc1 (centres undefined) | - | - | . | ?
Clc1ccc(-c2nc(/C=N/N3CCOCC3)c3ccccn23)cc1 | - | 45µM | - | -
CCC(=O)c1ccc(OCC(O)Cn2c(C)nc3ccccc32)cc1 (centres undefined) | - | - | - | ?
Cc1ccc2nc(NC(=O)CCCC(=O)O)sc2c1 | - | - | - | 7.9µM
CN(C)[C@@H]1C(=O)C(C(N)=O)=C(O)[C@@]2(O)C(=O)C3=C(O)c4c(O)cccc4[C@@](C)(O)C3[C@H](O)C12 (some centres undefined) | - | 8.9µM | - | -
COc1ccccc1S(=O)(=O)N1CCn2cccc2C1C (centres undefined) | - | ? | - | -
CCCCC1OC23CCCCC2C(C#N)(C(=N)O3)C1(C#N)C#N (centres undefined) | - | - | - | 25µM
C=CCn1c(-c2cc(Cl)ccc2OC)n[nH]c1=S | ? | - | - | ?
CC(C)N(CC#CC(O)(c1ccccc1)c1ccccc1)C(C)C | - | 40µM | - | -
Cc1ccc(S(=O)(=O)NCCc2sc3nc(-c4ccccc4)nn3c2C)cc1C | - | - | . | -
COc1cccc(CCNC(=O)c2cnc3sc(N4CCCC4)nn3c2=O)c1 | - | - | . | ?
O=C(Nc1ccc2oc(-c3cccnc3)nc2c1)c1ccco1 | - | 50µM | - | -
Cc1ccc2nc(C(Cl)(Cl)Cl)nc(N/N=C/c3ccc([N+](=O)[O-])cc3)c2c1 | - | . | - | 22.4µM
CCN(CC)CCN(C)C(=O)c1ccc(-c2ccccc2)nc1N(C)C | . | . | . | -
O=Cc1ccc(N2Cc3ccccc3C2)cc1 | - | ? | - | -
CSc1nc(-c2ccc(Cl)cc2)c(C#N)c(=O)[nH]1 | - | . | - | -
COc1ccccc1CN(Cc1cc2cc(C)ccc2[nH]c1=O)Cc1nnnn1Cc1ccco1 | - | 40µM | - | ?
OC(c1ccccn1)c1c[nH]c2ccccc12 (centres undefined) | - | 22µM | - | -
CCOC(=O)CSc1nc2c(sc3ccccc32)c(=O)n1CCO | - | - | . | -
Cc1cc(NC(=O)Cn2c(=O)oc3cc(S(=O)(=O)N4CCCC4)ccc32)ccc1Br | - | - | . | -
SMILES | TbPYK inhibitor | Sm TGR inh | RE007 growth inh | FMDV inh
CCN(C(=O)CSc1nnc(-c2cc(OC)c(OC)c(OC)c2)o1)c1ccccc1 | - | 20µM | . | -
O=C1NC(c2cccc(Br)c2)=N/C1=C\c1ccco1 | - | 79µM | - | -
CC(=O)N1CCc2c(sc3c2c(=O)n(CCc2ccccc2)c(=O)n3Cc2ccc(Cl)cc2)C1 | - | - | . | ?
O=c1ncn2nc(Sc3ccc(F)cc3F)ccc2c1-c1c(Cl)cccc1Cl | - | . | . | .
ClC1=C(Cl)C(Cl)=C(Cl)C1=C/C=C/c1ccccc1 | - | 50µM | - | ?
CCSc1nnc(NC(=O)c2nc(S(=O)(=O)Cc3ccc(F)cc3)ncc2Cl)s1 | - | 35µM | - | 8.9µM
COc1ccc(C)cc1NC(=O)c1cc(S(=O)(=O)N2CCC(C)CC2)ccc1F | - | - | . | -
CC(=O)NN1C(=O)/C(=C\c2ccccc2)SC1=S | - | - | . | -
CC(C)(C)c1ccc(C(=O)Nc2ccc(Oc3cccnc3)nc2)cc1 | - | - | - | 35µM
CO[C@H]1[C@H](NC(=O)c2ccsc2)c2ccccc2C12CCN(Cc1cc(Cl)ccc1O)CC2 | . | . | . | -
COc1ccccc1-c1c(C(F)(F)F)oc2cc(OS(C)(=O)=O)ccc2c1=O | - | - | - | 32µM
COc1ccc(-c2csc(=Nc3ccccc3)n2CCO)cc1 | - | - | - | 25µM
CN(C)/N=C/C=C1\CCC/C(=C\c2ccc(F)c(F)c2)C1=O | - | 16µM | - | -
O=C1c2ccccc2C(=O)N1OS(=O)(=O)c1ccc(F)cc1 | - | 0.708µM | - | ?
